Screens deposited in PubChem by National Center for Advancing Translational Sciences (NCATS).
Rows were chosen to be rich in hits. Some 21% of all compounds tested hit in one or more screens of this group.
TDP1 cell noCPT: qHTS for Inhibitors of human tyrosyl-DNA phosphodiesterase 1 (TDP1): qHTS in cells in absence of CPT. DT40 Tdp1-/- hTDP1 cells, no CPT, ATP luminescence, 48 h. Potency, µM (top dose mostly 46.2 µM), hits mostly inhibitors. 420,000 compounds, 15% hits. AID 686978, 2013; note: nearly all actives have a fitted effect of over 55% in size
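Chicken DT40 Tdp1-/- cells complemented with human TDP1, screened without camptothecin (DMSO vehicle only), 400 cells/well. Compounds pin-transferred, cells incubated at 37 °C for at least 48 hr. Growth read as ATP-dependent luminescence (CellTiter-Glo, 30 min at RT).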
DT40 TDP1 CPT: DT40-hTDP1 cell growth loss with CPT; Potency, µM (doses to about 46.2 µM), most hits filed as inhibitors; 420,000 compounds, 12% hits; chicken DT40 Tdp1-/-;hTDP1 cells + 20 nM CPT, ATP luminescence, 48 h; note: nearly all actives have a fitted effect of over 55% in size
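Chicken DT40 Tdp1-/- cells stably complemented with human TDP1 were seeded at 400 cells/well in medium containing 20 nM camptothecin, exposed to pin-transferred compounds, and grown at 37 °C for at least 48 hr. Viability was read as ATP luminescence.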
DRD3 antagonist: antagonists of human D3 dopamine receptor | P35462 | 360,000 compounds, 2.5% hits | D3R cells, DiscoveRx beta-arrestin luminescence, antagonist mode; hits give low values | max response, negative = inhibition, %; in the data active = max response below about -50%; inconclusive = no clear call, values can overlap the other calls
Target sequence (P35462 whole entry, looked up): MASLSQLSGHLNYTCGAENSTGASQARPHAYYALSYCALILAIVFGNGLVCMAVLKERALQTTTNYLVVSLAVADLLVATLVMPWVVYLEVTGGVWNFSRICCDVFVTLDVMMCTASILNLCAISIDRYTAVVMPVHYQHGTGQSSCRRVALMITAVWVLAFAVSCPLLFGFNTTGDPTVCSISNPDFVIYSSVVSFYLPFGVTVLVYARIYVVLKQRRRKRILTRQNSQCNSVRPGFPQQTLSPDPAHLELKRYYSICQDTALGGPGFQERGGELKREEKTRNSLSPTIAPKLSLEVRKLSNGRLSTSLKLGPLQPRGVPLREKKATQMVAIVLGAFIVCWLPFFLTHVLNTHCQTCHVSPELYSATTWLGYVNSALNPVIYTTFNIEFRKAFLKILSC
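Cells expressing the human receptor were seeded at 1500 cells/well, incubated overnight at 37 degrees C in 5% CO2, then exposed to library compounds with dopamine controls for 90 minutes at 37 degrees C before luminescent detection.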
ClpP mod: qHTS Assay for Activators of ClpP; ATP-dependent Clp protease proteolytic subunit (Bacillus subtilis (strain 168)), P80244; purified B. subtilis ClpP, FRET peptide cleavage, 20 min; Potency, µM (series often up to 57.5 µM); 340,000 compounds, 1.9% hits; AID 651965, 2013; active = well fitted falling curve with a large enough effect; inconclusive = small, poorly fitted or top-dose-only effect; inactive = no such curve, though single readings can be large or run the other way; note: the source files actives as falling curves though it sought activators and does not explain the sign; nearly all actives have a fitted effect of over 65% in size
Target sequence (P80244 whole entry, looked up): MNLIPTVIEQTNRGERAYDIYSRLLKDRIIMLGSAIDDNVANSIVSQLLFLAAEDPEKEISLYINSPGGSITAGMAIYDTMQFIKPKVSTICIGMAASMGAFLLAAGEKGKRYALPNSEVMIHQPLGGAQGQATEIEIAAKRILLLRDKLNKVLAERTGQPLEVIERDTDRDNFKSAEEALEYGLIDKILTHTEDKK
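ClpP 10 microg/mL final, pH 8 Tris/KCl buffer with BSA, glycerol, Tween-20; compound pinned in; FRET-FV substrate; RT 20 min; Ex320/Em430; ΔFRET vs ADEP 5.8 microM, DMSO, no enzyme.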
DRD3 agonist: activates the human D3 dopamine receptor; D3R DiscoveRx beta-arrestin cells, luminescence, 90 min; P35462; max activation, %; 410,000 compounds, 0.58% hits; AID 652048; in the data active = max activation above about 30%
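Agonist-mode cell screen: cells plated at 1500/well and incubated overnight at 37 °C, then exposed to library compounds for 90 min at 37 °C. Detection reagent was added for 30–60 min at room temperature, and luminescence was read.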
IL-1B inflam inh: inflammasome signaling inhibition, IL-1 beta readout; 360,000 compounds, 4.7% hits; THP-1 LPS/ATP IL-1B secretion, AlphaLISA, 16 h; hits give low values; activity change, % at 57.5 µM; AID 743279; in the data active = activity change below about -50%; inconclusive = mostly about -30% to -49%
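Secreted IL-1B measured by AlphaLISA bead assay after 16 h compound exposure of THP-1 cells; compounds (final up to 57.5 uM) added 1 h before LPS (250 ng/mL) and ATP (1.25 mM) stimulation; lower signal means less secretion.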
Each line names hits and unclear results; the compound was inactive in the other large screens; ! = repeats disagree. Unless noted, calls come from the whole dose curve; as a rule, active = well fitted inhibition curve with a large enough effect; inconclusive = small, poorly fitted or top-dose-only effect; inactive = flat fitted curve, though single readings scatter.

Cc1nnsc1-c1c(C(=O)N2CCOCC2)c(C)nn1-c1ccc(Cl)cc1	none (no result: ClpP mod)
Cc1ccc(CNC(=O)COC(=O)CCC(=O)c2cccs2)cc1	none (no result: ClpP mod)
Cc1cnc(CNc2ncncc2-c2ccccc2C#N)cn1	none (no result: DRD3 antagonist, ClpP mod, DRD3 agonist, IL-1B inflam inh)
COc1cc(OC)cc(N2C(=O)N(Cc3ccc(C(C)(C)C)cc3)c3ccccc3S2(=O)=O)c1	TDP1 cell noCPT 21µM, DT40 TDP1 CPT inconclusive (no result: DRD3 antagonist, IL-1B inflam inh)
Cc1cc(N2C(=O)C=CC2=O)c([N+](=O)[O-])cc1C	TDP1 cell noCPT 1.8µM, DT40 TDP1 CPT 0.82µM (no result: ClpP mod)
Cc1ccc(CNC(=O)c2ccc3c(c2)c(C)c(C)n3Cc2ccc(Cl)cc2)o1	TDP1 cell noCPT 5.2µM, DT40 TDP1 CPT inconclusive, ClpP mod inconclusive (no result: DRD3 antagonist, IL-1B inflam inh)
C=CCN(C(=O)CCc1ccccc1OC)c1nc(-c2ccc(S(C)(=O)=O)cc2)cs1	TDP1 cell noCPT 9.2µM, DT40 TDP1 CPT 16.4µM, IL-1B inflam inh -56.8
Cc1ccc(Cc2c(-c3ccco3)nc3c4ccccc4ccn23)cc1	TDP1 cell noCPT 15µM, DT40 TDP1 CPT 18µM
Cc1cc2nn(-c3cccc4ccccc34)nc2cc1N	TDP1 cell noCPT 18µM, DT40 TDP1 CPT 21µM
C=CCn1c(SCCN2C(=O)c3ccccc3C2=O)nc2scc(-c3ccc(F)cc3)c2c1=O	none
CCOc1ccc(NC(=O)C2CCCCN2S(=O)(=O)c2ccccc2)cc1 (centres undefined)	TDP1 cell noCPT inconclusive, DT40 TDP1 CPT inconclusive
CCc1ccc(N(CC(=O)NC2CCCCC2)C(=O)CCC(=O)Nc2ccccn2)cc1	ClpP mod 16µM
CN(Cc1nc(-c2cnccn2)no1)Cc1n[nH]c2c1CCCC2	TDP1 cell noCPT inconclusive (no result: ClpP mod)
CCCc1cc(=O)[nH]c(SCC(=O)N2CCN(c3ccccc3OC)CC2)n1	none (no result: DRD3 antagonist, IL-1B inflam inh)
COc1ccc(OC)c(C(C(=O)NC2CCCCC2)N(C(=O)c2snc(C(N)=O)c2N)c2ccccc2OC)c1 (centres undefined)	TDP1 cell noCPT inconclusive, DT40 TDP1 CPT inconclusive
CC1CC(C)(C)OC(C[N+]2(C)CCCCC2)O1 (centres undefined)	none (no result: ClpP mod)
COc1ccc(N(CC(=O)NCCc2cccc(C)c2)S(=O)(=O)c2c(C)noc2C)cc1	TDP1 cell noCPT 18µM, DT40 TDP1 CPT inconclusive
CCOC(=O)CS(=O)(=O)c1ccc(O)cc1	IL-1B inflam inh -92 (no result: ClpP mod)
CC(C)c1ccc2c(c1)C1(NN=C(c3ccccc3)S1)C(=O)N2 (centres undefined)	TDP1 cell noCPT 6.5µM, DT40 TDP1 CPT 3.7µM
COc1ccc(C(=O)/C=C/c2ccc(OC)c(O)c2)c(F)c1	TDP1 cell noCPT 16.4µM, DT40 TDP1 CPT inconclusive, DRD3 antagonist inconclusive, IL-1B inflam inh -103.9
O=C(Nc1ccccc1C(=O)N/N=C/c1ccc(O)cc1)c1ccccc1	none
O=C1NC(=Nc2ccccc2Cl)S/C1=C\c1cccc([N+](=O)[O-])c1	TDP1 cell noCPT inconclusive, DT40 TDP1 CPT inconclusive (no result: ClpP mod)
O=C(COc1ccc2c(c1)oc(=O)c1ccccc12)NC(Cc1ccc(Cl)cc1)C(=O)O (centres undefined)	none
Cc1n[nH]c(C)c1S(=O)(=O)N1CCN(S(=O)(=O)c2cccc(F)c2)CC1	none
Cc1cccc(CN(C(=S)Nc2c(C)cccc2C)c2cccnc2)c1	TDP1 cell noCPT inconclusive
CN(CC(=O)Nc1ccc(S(=O)(=O)N2CCCC2)cc1)Cc1ccc(Cl)cc1	TDP1 cell noCPT inconclusive, DT40 TDP1 CPT 16µM
COc1cccc(CC2(CO)CCCN(Cc3ccc4c(c3)OCCO4)C2)c1 (centres undefined)	TDP1 cell noCPT inconclusive, DT40 TDP1 CPT inconclusive (no result: ClpP mod)
CCOc1ccc(C(=O)NC2CC3CCCC(C2)N3Cc2ccccc2)cc1 (centres undefined)	DRD3 antagonist -54.0, IL-1B inflam inh inconclusive
COc1ccc(S(=O)(=O)N2CCOCC2)cc1NC(=O)CN(C)Cc1c(F)cccc1Cl	TDP1 cell noCPT 21µM, DT40 TDP1 CPT inconclusive, IL-1B inflam inh -66 (no result: ClpP mod)
CC(=O)Oc1ccc(C2C3=C(CC(C)(C)CC3=O)Nc3cc4c(cc32)OCCO4)cc1 (centres undefined)	IL-1B inflam inh inconclusive
CCC(C)[C@H]1CNCCN1CCCc1cc(OC)c(OC)c(OC)c1 (some centres undefined)	none
Cc1ccc(N2C(=O)C3C4C=CC(CC4)C3C2=O)cc1[N+](=O)[O-] (centres undefined)	none
O=C(c1ccccc1)c1ccc(Cn2cc(-c3ccccc3)nn2)cc1	TDP1 cell noCPT 7.3µM, DT40 TDP1 CPT 7.3µM
CCN(CC(=O)NCc1ccc(F)cc1)Cc1nc2cc(Cl)ccc2c(=O)[nH]1	TDP1 cell noCPT inconclusive, ClpP mod 7.08µM
Cc1ccc(NS(=O)(=O)c2ccc(N3CCN(c4ccc(O)cc4)CC3)c([N+](=O)[O-])c2)c(C)c1	TDP1 cell noCPT 16.4µM, DT40 TDP1 CPT inconclusive, IL-1B inflam inh inconclusive
CC(C)CN(Cc1cc(=O)oc2cc(-c3ccccc3)c(O)cc12)CC(C)C	TDP1 cell noCPT inconclusive, DT40 TDP1 CPT inconclusive
Cc1cc(C(=O)N/N=C/c2cccc([N+](=O)[O-])c2)c2ccccc2n1	TDP1 cell noCPT inconclusive, DT40 TDP1 CPT inconclusive
C/C(=N\NC(=O)c1ccc(C)cc1C)c1ccc(-n2ccnc2)cc1	none
COc1ccc(NS(=O)(=O)c2cc(NC(=O)c3ccc(Cl)cc3)ccc2N2CCOCC2)cc1	TDP1 cell noCPT 2.3µM, DT40 TDP1 CPT 2.6µM (no result: ClpP mod)
CCN(CC(=O)Nc1ccccc1SC)Cc1nc2ccccc2c(=O)[nH]1	TDP1 cell noCPT 2.06µM, DT40 TDP1 CPT 0.651µM (no result: ClpP mod)
COc1ccc(C(CNC(=O)COc2cc(C)cc(C)c2)N2CCOCC2)cc1 (centres undefined)	TDP1 cell noCPT inconclusive, DT40 TDP1 CPT inconclusive (no result: DRD3 antagonist, IL-1B inflam inh)
CC(C)OC1=CC(=O)OC(c2cccc(Cl)c2)C1 (centres undefined)	none
COc1ccc(C(=O)NCC(c2ccc3c(c2)OCO3)N2CCN(c3ccc(OC)cc3)CC2)cc1 (centres undefined)	TDP1 cell noCPT 5.8µM, DT40 TDP1 CPT 3.3µM
COc1ccc(C(C)(C)C)cc1NC(=O)CSc1ncn[nH]1	none (no result: ClpP mod)
CCN(CC)C(=O)Cn1cnc2sc(C)c(S(=O)(=O)N3CCC(C)CC3)c2c1=O	none (no result: ClpP mod)
CCOc1ccccc1NC(=O)C1CCCCN1S(=O)(=O)c1ccccc1 (centres undefined)	TDP1 cell noCPT 21µM, DT40 TDP1 CPT inconclusive
